PubChem BioAssay AID1347416 (National Center for Advancing Translational Sciences (NCATS), 2020)
About 1,600 (39%) of roughly 4,100 compounds were called active. Another 25% or so got no clear call; they are omitted. Calls come from the whole dose curve; as a rule, active = well fitted inhibition curve with a large enough effect; inconclusive = small, poorly fitted or top-dose-only effect; inactive = no such curve, though single readings can be large or run the other way. The list shows a part of the results. Where a call stands in place of a potency, no number is given.

Test: qHTS Validation assay for Inhibitors of Plasmodium falciparum Dd2 growth in vitro; note: nearly all actives have a fitted effect of over 70% in size
Details: P. falciparum Dd2 in RBCs, SYBR Green growth, 72 h; series mostly up to 28.7 µM
Outline: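 P. falciparum Dd2-infected red blood cells (2.5% hematocrit, 0.3% parasitemia) grown 72 h at 37 °C under 5% O2 with compounds in a titration, 29 uM to 0.5 nM final. Growth read as SYBR Green-1 fluorescence after ~16 h lysis; artesunate 300 nM as positive control.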
Potency is the fitted concentration of half-maximal effect.

| Structure (SMILES) | Potency |
| --- | --- |
| Cc1noc(-c2cccn3c(CNC(=O)c4cccc(N(C)C)c4)nnc23)n1 | inactive |
| Cc1cc(NCc2ccco2)nc2cc(O)ccc12 | 6.68 µM (active) |
| O=C(c1ccco1)N1CCCN(c2cc(-c3ccc(Br)cc3)[nH]n2)CC1 | inactive |
| c1ccc(-c2nc(NCc3ccco3)c3ccccc3n2)nc1 | 5.96 µM (active) |
| Cc1ncoc1C(=O)N1CCCCCC1c1nnc(-c2ccccc2)o1 (centres undefined) | inactive |
| Cc1ccc(C(=O)c2cc(C)sc2NC(=O)CN2CCN(C(=O)c3ccco3)CC2)cc1 | 7.5 µM (active) |
| COc1ccc(CN(C)C2CCc3nn(C)c(=O)n3CC2)cc1Cn1cccn1 (centres undefined) | inactive |
| Cc1ccc([S+](=O)([O-])N2CCC3(CCN(Cc4cccs4)c4ccccc4O3)CC2)cc1 | 18.8 µM (active) |
| CC(=O)N1CCc2c(sc3c2c(=O)n(Cc2ccccc2)c(=O)n3CC(=O)NCC2CCCO2)C1 (centres undefined) | inactive |
| CCCn1nnc(NC(=S)NC(=O)Cc2ccccc2)n1 | inactive |
| CC(=O)N1CCc2cc(S(=O)(=O)CCC(=O)N3CCC(CCOc4ccccc4)C3)ccc21 (centres undefined) | inactive |
| Oc1cc(Nc2ccc(N3CCCCC3)cc2)cc2cccnc12 | 0.842 µM (active) |
| COc1ccc(CNC(=O)CCCn2c(=O)c3cccn3c3ccc(F)cc32)cc1OC | inactive |
| CCCN1CCc2[nH]cnc2C12CCN(C(=O)c1ccc(CSC)o1)CC2 | inactive |
| Cc1ccc(Oc2c(CCC(=O)NC(C)C)c(C)nn2-c2ccccc2)cc1 | inactive |
| Cc1oc2ccc(O)c(CN3CCCC(C)C3)c2c1C(=O)Nc1ccccc1 (centres undefined) | 2.11 µM (active) |
| Cc1cc(NC(=O)c2cc(-c3ccco3)on2)nn1Cc1ccc(Cl)cc1 | 8.41 µM (active) |
| Cn1cc(C(=O)NCC2CN([S+](=O)([O-])c3ccccc3Cl)CC23CN(c2ccccc2)C3)cn1 (centres undefined) | inactive |
| c1ccc(-c2noc(-c3cncnc3NC3CCCCCC3)n2)cc1 | inactive |
| C=C(C)COc1ccc(-c2[nH]ncc2-c2ccc(OC)c(OC)c2)c(O)c1 | 6.68 µM (active) |
| CCn1c(SCC(=O)NCCc2ccccc2)nc2sc3c(c2c1=O)CCN(C)C3 | 5.31 µM (active) |
| COc1cc(NC(=O)c2ccc(N)nc2)cc(C(=O)Nc2cccc(C(F)(F)F)c2)c1 | 5.31 µM (active) |
| CCOC(=O)c1cc(Sc2ccccc2N)cc(C(=O)OCC)n1 | inactive |
| Cc1cc(N2CCN(C3CCCC3)CC2)n2c(nc3ccccc32)c1C#N | 1.06 µM (active) |

| Structure (SMILES) | Potency |
| --- | --- |
| O=C(COc1ccccc1)N[C@H]1CO[C@H]2[C@@H]1OC[C@@H]2n1nnnc1Oc1ccc2c(c1)OCO2 | inactive |
| COc1ccc(C2C(C(=O)N3CCCCC3)CC(=O)N2c2ccc(OC)cc2)cc1 (centres undefined) | 7.5 µM (active) |
| COCC(=O)N[C@H]1C[C@@H](CO)N(Cc2cn[nH]c2-c2ccccc2)C1 | inactive |
| Cn1nc(C(F)(F)F)c(Cl)c1C(=O)N[C@@H]1CCNC[C@H]1O | inactive |
| Cn1cccc1CN1CCC(N2CC(OCC3CC3)C23CCCCC3)CC1 (centres undefined) | 7.5 µM (active) |
| Cc1noc(C)c1-c1nccc2c(=O)cc(N(C)c3ccccc3)oc12 | 17.2 µM (active) |
| CCOC(=O)c1ccc2c(c1)N(C(CC)C(=O)Nc1ccccc1OC)C(=O)c1ccccc1S2 (centres undefined) | 9.44 µM (active) |
| CC1(CNc2ccccc2)COc2ccc(C(=O)NCc3ccc(F)cc3)cc2N1 (centres undefined) | inactive |
| Cc1nccn1CC(O)Cn1c2ccccc2c2ccccc21 (centres undefined) | 8.41 µM (active) |
| Cc1ccc(NC(=O)CCS(=O)(=O)c2cc(Br)cc3c2N(C(=O)C2CC2)CC3)cc1 | 2.37 µM (active) |
| N/C(=N\OC(=O)c1cccc(F)c1)c1ccccn1 | inactive |
| COc1ccc(-c2noc([C@@H]3CCCN3C(=O)Cc3ccccc3Cl)n2)cc1 | inactive |
| COc1ccc(/C=N/Nc2cc(C)nc3ccccc23)cc1 | 2.11 µM (active) |
| O=C(NCc1ccccn1)C1c2ccccc2C(=O)N(C2CCCC2)C12CCCCC2 (centres undefined) | inactive |
| Cc1ccc(/C=N/NC(=O)c2cc3ccccc3cc2O)o1 | 5.31 µM (active) |
| O=C(NCCC1=CCCCC1)C1CCN(C(=O)c2ncn3c2COC(c2ccccc2)C3)CC1 (centres undefined) | inactive |
| CCCCNc1cc(C)nc(NCc2ccccc2)n1 | 9.44 µM (active) |
| CN(CC1(C)CCOCC1)C(=O)c1ccco1 | inactive |
| O=C(NCC1CCCCC1)c1cc2ccccc2cc1O | 9.44 µM (active) |
| CCn1cc(CN2CCCC(c3nc(C(C)C)no3)CCNC(=O)CC2)cn1 (centres undefined) | inactive |
| Cc1ccc(CNC(=O)CN2CCN(Cc3ccc(F)cc3Cl)C2=O)cc1 | inactive |
| COc1ccc(C2Nc3ccccc3C(=O)N2Cc2ccccc2)cc1COc1ccc(Cl)cc1Cl (centres undefined) | 8.41 µM (active) |
| COc1ccc(C(=O)N2CCC(c3nc(C4CCOCC4)no3)CC2)cn1 | inactive |
| COc1cc(NC(=O)Cn2c(=O)n(CC3CCCO3)c(=O)c3ccccc32)cc(OC)c1 (centres undefined) | inactive |

| Structure (SMILES) | Potency |
| --- | --- |
| CC1CCN(C(=O)c2cc3c(s2)CCC(C(=O)NCCCN2CCOCC2)C3)CC1 (centres undefined) | inactive |
| Cc1cc(C)cc(C(=O)Nc2ccc3c(N4CCCC4)ncnc3c2)c1 | 2.37 µM (active) |
| CCn1ccc2sc(C)c(C(=O)N3CCN(c4ccc(F)cc4)CC3)c2c1=O | inactive |
| O=C1NC(=NC2CCCCC2)C2(CCN(Cc3ccc(F)cc3)C2)N1c1cc(F)cc(F)c1 (centres undefined) | 4.22 µM (active) |
| COCC(=O)NC1CCC12CCN(C(=O)c1ccc(C)nc1)CC2 (centres undefined) | inactive |
| COCCCNC(=O)CCN(CCC(C)C)C(=O)c1cc(C)oc1C | inactive |
| COCCNc1ncccc1-c1noc([C@@H]2CCCN2Cc2ccccn2)n1 | 7.69 µM (active) |
| Cc1cccnc1Nc1nc(-c2ccccn2)cs1 | 0.473 µM (active) |
| COc1ccc(-c2cc(C(=O)Nc3cc(OC)cc(C(=O)Nc4cccc(C(F)(F)F)c4)c3)[nH]n2)cc1 | 5.31 µM (active) |
| CCCN(CC1CC1)C(=O)[C@@H]1COCC(=O)N1Cc1ccccc1 | inactive |
| COc1ccccc1NC(=O)C(=O)NCCc1csc(-c2cccc(F)c2)n1 | inactive |
| CCc1nc2cc(N3CCC(C(=O)NCc4ccc5c(c4)OCO5)CC3)cnc2nc1CC | inactive |
| Cc1cccc(Nc2nc(NCc3ccco3)c3ccccc3n2)c1 | 4.73 µM (active) |
| CCCC1=Nc2cc(C(=O)NCCCN3CCCCC3CC)ccc2Sc2ccc(C)cc21 (centres undefined) | 9.44 µM (active) |
| COC(=O)c1c(C(=O)OC)c(-c2ccc(C)cc2)n2c1CS(=O)(=O)C2 | inactive |
| Cn1cc(C(=O)NCCN2CCN(c3cccc(Cl)c3)CC2)c2c3ccccc3n(C)c2c1=O | 4.73 µM (active) |
| Cc1ccc(OCC(=O)N2CCC(c3noc(-c4ccccn4)n3)C2)cc1 (centres undefined) | inactive |
| COc1cc(C2CC(=O)N(Cc3ccc(F)cc3)c3ccccc3S2)cc(OC)c1OC (centres undefined) | 2.11 µM (active) |
| O=c1[nH]c(N2CCOCC2)nc2c1CCN(Cc1cc(F)c(F)cc1F)CC2 | 15 µM (active) |
| O=C(CCS(=O)(=O)c1cc(Br)cc2c1N(C(=O)C1CC1)CC2)N1CCN(c2cccc(Cl)c2)CC1 | 13.3 µM (active) |
| COCCc1nn2c(=O)cc(COC(=O)C(c3ccccc3)c3ccccc3)nc2s1 | 2.66 µM (active) |
| Cc1ccc(S(=O)(=O)Nc2cc(C)cn(Cc3ccc(F)cc3)c2=O)cc1 | inactive |
| COc1ccc(Br)cc1C1C(C(=O)Nc2ccc(C)cc2C)=C(C)Nc2ncnn21 (centres undefined) | inactive |
| CCN(C(=O)Cn1c(=O)n(Cc2ccc3c(c2)OCO3)c(=O)c2ccc(C(=O)NC3CCCCC3)cc21)c1cccc(C)c1 | 6.68 µM (active) |

| Structure (SMILES) | Potency |
| --- | --- |
| COc1ccc(C2C=C(c3ccccc3)Nc3nc(NS(=O)(=O)c4ccccc4)nn32)cc1 (centres undefined) | inactive |
| O=C(c1ccccc1)N1CCC(N(Cc2cccnc2)C2CCOCC2)CC1 | inactive |
| CCc1noc(-c2cn(C3CCN(C(=O)Cc4cccc(OC)c4)CC3)nn2)n1 | inactive |
| Cc1ccccc1Oc1nc(-c2ccccn2)nc2ccccc12 | 6.68 µM (active) |
| O=C(Cn1c(=O)c2cccn2c2cccnc21)NCc1ccccc1F | inactive |
| CC(=O)N(C)C1=C(N2CCOCC2)C(=O)c2ccccc2C1=O | 0.842 µM (active) |
| CCCN1CCc2c(sc3nc(SC)n(-c4ccccc4)c(=O)c23)C1 | 2.66 µM (active) |
| CCN1CCN(c2nc(SC)nc3sc4c(c23)CC(C)(C)OC4)CC1 | inactive |
| Cc1cccc(-c2nnc(SCC(=O)NC3CC3)n2C)c1 | inactive |
| Cc1nc2c(c(-c3ccc(O)cc3)n1)CN(Cc1ccc(C(F)(F)F)cc1)CCC2 | 4.22 µM (active) |
| CCc1noc(-c2cccn3c(CNC(=O)Cc4ccc(Cl)cc4)nnc23)n1 | inactive |
| CCCCn1cc(C(=O)c2cc(Br)ccc2O)cc(C#N)c1=O | 13.3 µM (active) |
| CSc1nnc2c3c4c(sc3c(=O)n(-c3ccccc3)n12)CC(C)(C)OC4 | inactive |
| O=C(CN1C2=NCCCN2c2ccccc21)c1ccc(Cl)cc1Cl | 6.68 µM (active) |
| COc1ccc(-n2nc3ccc(N)cc3n2)cc1Cl | inactive |
| CCN1CCN(c2cc(C)c3cc(NC(=O)/C=C/c4ccc(OCCC(C)C)cc4)ccc3n2)CC1 | 2.11 µM (active) |
| CNc1cc(C)nc(-n2nc(C)cc2C)n1 | 8.41 µM (active) |
| O=C(NC1CCN(c2cc(-c3ccc(Cl)cc3)[nH]n2)C1)c1ccccc1 (centres undefined) | inactive |
| CCC1CCCCN1CCCNC(=O)c1ccc2c(c1)sc1nc(-c3ccc(F)cc3)cn12 (centres undefined) | 1.5 µM (active) |
| COc1ccc(C(=O)N2CCC(Cc3nc(-c4cccnc4)n[nH]3)C2)cc1F (centres undefined) | inactive |
| Clc1ccc2c(NCc3ccccn3)ccnc2c1 | 2.11 µM (active) |
| Cc1ccc(-n2c(C)cc(C(=O)OCC(=O)N(C)C3CCS(=O)(=O)C3)c2C)cc1 (centres undefined) | 4.73 µM (active) |
